Source: PubChem BioAssay
Results with a measured potency or affinity are listed apart. Active and inactive are the calls of the source. No cut-off is given here; in the data, nearly all actives have IC50 up to about 0.98 µM.

What follows are compounds tested against Calcium-dependent protein kinase 1 (Plasmodium falciparum (isolate 3D7)) (UniProt P62344) (assay: PfCDPK1 kinase inhibitors, biochemical, TCAMS library (AID 1159585;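 note: inhibitors leave more ATP so luminescence rises with inhibition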)). Conditions: recombinant PfCDPK1, Kinase-Glo ATP depletion luminescence.
Calcium-dependent protein kinase 1 (Plasmodium falciparum (isolate 3D7)), sequence (P62344 whole entry, looked up): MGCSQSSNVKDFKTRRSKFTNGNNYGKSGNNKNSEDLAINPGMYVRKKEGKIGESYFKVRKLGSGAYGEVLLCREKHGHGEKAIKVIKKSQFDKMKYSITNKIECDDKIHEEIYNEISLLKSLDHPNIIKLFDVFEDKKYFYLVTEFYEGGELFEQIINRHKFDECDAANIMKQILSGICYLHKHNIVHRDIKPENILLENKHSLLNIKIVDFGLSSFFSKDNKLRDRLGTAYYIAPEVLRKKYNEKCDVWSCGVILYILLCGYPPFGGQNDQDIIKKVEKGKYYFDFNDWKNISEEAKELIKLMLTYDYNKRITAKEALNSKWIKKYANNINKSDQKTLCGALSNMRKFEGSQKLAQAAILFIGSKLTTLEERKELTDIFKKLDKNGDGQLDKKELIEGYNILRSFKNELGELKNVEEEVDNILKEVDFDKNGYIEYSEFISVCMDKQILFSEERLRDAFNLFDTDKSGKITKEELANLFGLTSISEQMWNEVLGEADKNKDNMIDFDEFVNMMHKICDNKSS

outcome, inactive:
Cc1ccccc1C1CCN(C2CCC(NC(=O)c3cc4cc(C(C)C)ccc4[nH]3)CC2)CC1 (stereo not given)
CCN(CC)CCCC(C)Nc1cc(C=Cc2ccccc2Cl)nc2cc(Cl)ccc12 (stereo not given)
N/C(=N\c1ncccn1)Nc1cccc(Cc2ccccc2)n1
Cc1cc([N+](=O)[O-])ccc1N1CCN(CCCCNC(=O)c2ccc(NC(=O)c3ccc(Cl)cc3)cc2)CC1
Cc1ccc(OCC2CCN(c3ncc(C(=O)NCCCN4CCCC4=O)cc3Cl)CC2)cc1
NC1CCN(Cc2cccc(-c3ccc(-c4nc5ccccc5[nH]4)cc3)c2)C1 (stereo not given)
O=C(/C=C/c1ccccc1Cl)NC1CCC(CN2CCC(c3c[nH]c4ccncc34)CC2)CC1 (stereo not given)
COC(=O)c1cccc(CNCc2ccc(-c3cccc(-c4nc5c(C)cccc5[nH]4)c3)cc2)c1
Cc1cccc2[nH]c(-c3cccc(-c4cccc(NC(=O)CNC(=O)c5ccc(O)cc5)c4)c3)nc12
CC(=O)NCCNc1nccc(N2CCc3ncnc(Nc4ccc(OCc5cccc(F)c5)c(Cl)c4)c3C2)n1
COc1ccc(-c2cccc(NC(=O)c3cccc(Cl)c3)c2)cc1CN(C)CCN(C)C
O=C(NCC1Cc2cc(Oc3ccccc3)ccc2O1)c1ccc([N+](=O)[O-])o1 (stereo not given)
CCCCn1c(SC(C)C)nc2c(c1=O)C1(CCCCC1)Cc1ccccc1-2
CC(=O)Nc1ccc(S(=O)(=O)N2CCN(c3nc(NC4CCCC4)c4ccccc4n3)CC2)cc1
Cc1ccc(O)cc1Nc1ccnc2ccc(-c3csc(CNCCN4CCOCC4)n3)cc12
